Source: the supplement of paper PMC10849652
About 7,900 targets were measured; listed, in parts, are those with a hit and a random draw of the rest. About 0.6% of all pairs of compound and target were hits. Values without a mark were called inactive.

Tests used:
Experiment in all cases: log2 fold change, soluble protein after heating vs DMSO (PISA); higher = thermal stabilisation; K562 cells, 10 uM, 30 min; active = over 0.2 and 3.5 SD of the protein, either way, in both replicates (recomputed)
[1] = compound: COC1=CC=C(C=C1)CN2C=CC3=C2C=C(C=C3)C(=O)NO
How it was run: (§1)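 K562 cells at 2×10^6 cells/mL were given 10 μM compound for 30 min. Aliquots then went through 3 min of heating across 48°C-58°C, were pooled, and were extracted in PBS with 0.5% NP-40 at 4°C, and the supernatant after 21,000xg for 90 min was quantified by TMTpro 16plex LC-MS/MS with channel sums equalised. Thermal stability relative to control samples, from duplicates, is given as log2 fold change.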

filanesib = compound: CON(C)C(=O)N1N=C(c2cc(F)ccc2F)S[C@@]1(CCCN)c1ccccc1 [filanesib]
How it was run: as §1

zotarolimus = compound: CO[C@H]1C[C@@H]2CC[C@@H](C)[C@@](O)(O2)C(=O)C(=O)N2CCCC[C@H]2C(=O)O[C@H]([C@H](C)C[C@@H]2CC[C@H](n3cnnn3)[C@H](OC)C2)CC(=O)[C@H](C)/C=C(\C)[C@@H](O)[C@@H](OC)C(=O)[C@H](C)C[C@H](C)/C=C/C=C/C=C/1C [zotarolimus]
How it was run: as §1

idasanutlin = compound: COc1cc(C(=O)O)ccc1NC(=O)[C@@H]1N[C@@H](CC(C)(C)C)[C@](C#N)(c2ccc(Cl)cc2F)[C@H]1c1cccc(Cl)c1F [idasanutlin]
How it was run: as §1

alisertib = compound: COc1cc(Nc2ncc3c(n2)-c2ccc(Cl)cc2C(c2c(F)cccc2OC)=NC3)ccc1C(=O)O [alisertib]
How it was run: as §1

[2] = compound: COc1cc2nc(-c3cc(F)ccc3O)nc(N[C@@H]3CNC[C@H]3C(C)(C)O)c2cc1OC
How it was run: as §1

gefitinib = compound: COc1cc2ncnc(Nc3ccc(F)c(Cl)c3)c2cc1OCCCN1CCOCC1 [gefitinib]
How it was run: as §1

[3] = compound: COc1cccc2cc(-c3nc([C@H]4CC[C@H](C(=O)O)CC4)n4ncnc(N)c34)[nH]c12
How it was run: as §1

lapatinib = compound: CS(=O)(=O)CCNCc1ccc(-c2ccc3ncnc(Nc4ccc(OCc5cccc(F)c5)c(Cl)c4)c3c2)o1 [lapatinib]
How it was run: as §1

pictilisib = compound: CS(=O)(=O)N1CCN(Cc2cc3nc(-c4cccc5[nH]ncc45)nc(N4CCOCC4)c3s2)CC1 [pictilisib]
How it was run: as §1

Sequence of UniProt P23786 (P23786 whole entry, looked up): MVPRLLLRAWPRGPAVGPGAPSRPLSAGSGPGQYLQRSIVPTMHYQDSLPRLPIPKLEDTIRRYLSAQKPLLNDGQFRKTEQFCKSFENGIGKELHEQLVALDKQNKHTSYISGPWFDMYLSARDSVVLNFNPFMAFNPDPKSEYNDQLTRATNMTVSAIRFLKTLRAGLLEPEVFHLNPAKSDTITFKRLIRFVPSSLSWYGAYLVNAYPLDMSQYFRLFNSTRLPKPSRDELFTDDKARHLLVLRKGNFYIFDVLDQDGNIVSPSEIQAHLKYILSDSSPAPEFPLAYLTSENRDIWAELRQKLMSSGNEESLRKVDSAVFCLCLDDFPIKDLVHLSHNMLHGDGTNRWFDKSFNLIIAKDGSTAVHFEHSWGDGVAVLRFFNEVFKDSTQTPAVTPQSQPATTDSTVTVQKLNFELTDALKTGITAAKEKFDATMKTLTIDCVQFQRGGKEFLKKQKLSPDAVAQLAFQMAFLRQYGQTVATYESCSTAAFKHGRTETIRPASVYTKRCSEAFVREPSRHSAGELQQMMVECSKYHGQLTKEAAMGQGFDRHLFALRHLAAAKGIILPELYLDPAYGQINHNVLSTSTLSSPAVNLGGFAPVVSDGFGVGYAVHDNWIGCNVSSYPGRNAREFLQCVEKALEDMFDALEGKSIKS
Sequence of UniProt P41240 (P41240 whole entry, looked up): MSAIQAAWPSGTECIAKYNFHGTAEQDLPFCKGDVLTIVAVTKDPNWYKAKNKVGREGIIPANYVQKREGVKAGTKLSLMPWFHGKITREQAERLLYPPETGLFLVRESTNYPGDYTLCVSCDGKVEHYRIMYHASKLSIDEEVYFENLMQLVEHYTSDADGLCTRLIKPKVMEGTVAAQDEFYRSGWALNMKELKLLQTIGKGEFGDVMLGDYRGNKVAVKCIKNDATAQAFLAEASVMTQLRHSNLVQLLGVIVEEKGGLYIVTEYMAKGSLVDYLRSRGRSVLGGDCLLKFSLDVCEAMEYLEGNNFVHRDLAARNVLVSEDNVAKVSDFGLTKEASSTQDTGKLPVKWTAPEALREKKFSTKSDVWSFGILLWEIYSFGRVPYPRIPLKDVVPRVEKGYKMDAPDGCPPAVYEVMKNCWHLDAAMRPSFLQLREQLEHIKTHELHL
Sequence of UniProt P12277 (P12277 whole entry, looked up): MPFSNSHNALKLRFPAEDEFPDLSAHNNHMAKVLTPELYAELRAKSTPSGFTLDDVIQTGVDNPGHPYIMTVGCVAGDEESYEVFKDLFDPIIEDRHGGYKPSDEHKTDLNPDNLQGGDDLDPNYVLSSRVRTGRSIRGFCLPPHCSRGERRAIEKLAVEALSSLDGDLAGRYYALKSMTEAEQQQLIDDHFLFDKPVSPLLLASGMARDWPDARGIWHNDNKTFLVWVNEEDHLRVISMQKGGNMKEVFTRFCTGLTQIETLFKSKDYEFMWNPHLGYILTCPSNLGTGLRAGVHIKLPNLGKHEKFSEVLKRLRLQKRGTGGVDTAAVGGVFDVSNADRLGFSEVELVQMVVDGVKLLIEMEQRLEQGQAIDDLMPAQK
Sequence of UniProt Q13057 (Q13057 whole entry, looked up): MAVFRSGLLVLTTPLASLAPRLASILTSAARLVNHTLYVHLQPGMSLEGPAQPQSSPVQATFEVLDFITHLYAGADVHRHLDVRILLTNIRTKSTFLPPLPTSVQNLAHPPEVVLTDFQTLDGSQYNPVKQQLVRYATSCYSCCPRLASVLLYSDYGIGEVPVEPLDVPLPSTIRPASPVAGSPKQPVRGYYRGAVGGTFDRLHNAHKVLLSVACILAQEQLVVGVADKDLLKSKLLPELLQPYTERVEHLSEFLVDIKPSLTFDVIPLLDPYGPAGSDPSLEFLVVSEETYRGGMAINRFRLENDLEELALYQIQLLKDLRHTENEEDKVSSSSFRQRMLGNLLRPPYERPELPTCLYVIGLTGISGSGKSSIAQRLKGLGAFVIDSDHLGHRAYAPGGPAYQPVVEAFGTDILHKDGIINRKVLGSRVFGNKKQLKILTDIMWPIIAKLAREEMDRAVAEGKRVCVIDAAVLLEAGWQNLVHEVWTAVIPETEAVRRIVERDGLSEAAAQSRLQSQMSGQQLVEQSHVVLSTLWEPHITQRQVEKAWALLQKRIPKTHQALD
Sequence of UniProt P0C0L4 (P0C0L4 whole entry, looked up): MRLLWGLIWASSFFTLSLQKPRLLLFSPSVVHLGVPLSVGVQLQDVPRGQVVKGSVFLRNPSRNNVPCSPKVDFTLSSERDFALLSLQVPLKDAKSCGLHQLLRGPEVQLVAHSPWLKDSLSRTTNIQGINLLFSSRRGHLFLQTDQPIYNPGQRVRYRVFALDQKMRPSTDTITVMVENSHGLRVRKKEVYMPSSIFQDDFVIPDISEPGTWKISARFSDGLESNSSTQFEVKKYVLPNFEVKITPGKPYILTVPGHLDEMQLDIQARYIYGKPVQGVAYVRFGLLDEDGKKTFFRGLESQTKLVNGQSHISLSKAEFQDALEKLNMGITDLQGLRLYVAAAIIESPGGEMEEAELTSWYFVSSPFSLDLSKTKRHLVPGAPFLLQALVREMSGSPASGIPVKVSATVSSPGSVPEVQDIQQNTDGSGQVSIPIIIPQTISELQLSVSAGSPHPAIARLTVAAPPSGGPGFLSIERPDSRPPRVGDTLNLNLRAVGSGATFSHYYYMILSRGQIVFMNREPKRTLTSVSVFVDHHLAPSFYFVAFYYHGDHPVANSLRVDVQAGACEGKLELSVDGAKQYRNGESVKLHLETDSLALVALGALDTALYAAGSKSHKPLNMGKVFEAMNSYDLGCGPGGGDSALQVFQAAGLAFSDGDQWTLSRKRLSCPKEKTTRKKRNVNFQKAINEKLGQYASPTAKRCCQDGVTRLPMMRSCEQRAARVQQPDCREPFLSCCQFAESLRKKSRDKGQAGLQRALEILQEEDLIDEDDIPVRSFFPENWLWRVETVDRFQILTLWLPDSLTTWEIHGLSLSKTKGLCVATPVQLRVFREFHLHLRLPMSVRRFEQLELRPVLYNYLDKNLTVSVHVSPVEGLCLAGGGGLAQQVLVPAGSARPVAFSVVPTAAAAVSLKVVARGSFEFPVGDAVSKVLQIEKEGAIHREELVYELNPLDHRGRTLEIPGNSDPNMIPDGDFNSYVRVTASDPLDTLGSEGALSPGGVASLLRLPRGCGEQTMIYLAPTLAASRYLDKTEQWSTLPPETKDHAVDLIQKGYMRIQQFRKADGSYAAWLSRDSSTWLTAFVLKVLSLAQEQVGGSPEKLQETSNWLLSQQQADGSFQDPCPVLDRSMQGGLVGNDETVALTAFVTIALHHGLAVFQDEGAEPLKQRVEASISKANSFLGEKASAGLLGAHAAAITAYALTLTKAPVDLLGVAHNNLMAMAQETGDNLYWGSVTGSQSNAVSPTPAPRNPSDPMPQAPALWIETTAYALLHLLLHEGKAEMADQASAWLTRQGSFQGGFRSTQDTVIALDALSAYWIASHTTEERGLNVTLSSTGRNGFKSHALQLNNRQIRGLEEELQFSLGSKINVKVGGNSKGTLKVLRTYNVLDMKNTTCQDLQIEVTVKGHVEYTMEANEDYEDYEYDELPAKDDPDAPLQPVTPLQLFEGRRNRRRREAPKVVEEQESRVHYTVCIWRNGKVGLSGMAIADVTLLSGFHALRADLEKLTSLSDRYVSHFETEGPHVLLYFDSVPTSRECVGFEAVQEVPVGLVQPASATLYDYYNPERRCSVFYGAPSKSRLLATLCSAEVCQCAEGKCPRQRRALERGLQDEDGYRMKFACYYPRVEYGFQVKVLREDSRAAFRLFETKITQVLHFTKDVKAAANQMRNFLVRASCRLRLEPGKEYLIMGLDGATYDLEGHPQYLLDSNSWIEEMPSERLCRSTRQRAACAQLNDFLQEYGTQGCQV
Sequence of UniProt Q8N4Q1 (Q8N4Q1 whole entry, looked up): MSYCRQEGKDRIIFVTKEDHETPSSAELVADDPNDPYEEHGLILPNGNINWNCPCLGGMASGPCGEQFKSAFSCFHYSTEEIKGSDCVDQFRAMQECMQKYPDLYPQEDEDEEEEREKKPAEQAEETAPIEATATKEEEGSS
Sequence of UniProt Q99807 (Q99807 whole entry, looked up): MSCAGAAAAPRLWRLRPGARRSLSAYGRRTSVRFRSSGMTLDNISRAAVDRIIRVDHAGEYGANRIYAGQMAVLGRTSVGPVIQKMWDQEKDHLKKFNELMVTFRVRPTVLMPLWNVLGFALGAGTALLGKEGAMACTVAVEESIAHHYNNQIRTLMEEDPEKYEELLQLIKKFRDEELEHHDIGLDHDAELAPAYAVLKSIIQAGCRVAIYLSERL
Sequence of UniProt Q9UKF6 (Q9UKF6 whole entry, looked up): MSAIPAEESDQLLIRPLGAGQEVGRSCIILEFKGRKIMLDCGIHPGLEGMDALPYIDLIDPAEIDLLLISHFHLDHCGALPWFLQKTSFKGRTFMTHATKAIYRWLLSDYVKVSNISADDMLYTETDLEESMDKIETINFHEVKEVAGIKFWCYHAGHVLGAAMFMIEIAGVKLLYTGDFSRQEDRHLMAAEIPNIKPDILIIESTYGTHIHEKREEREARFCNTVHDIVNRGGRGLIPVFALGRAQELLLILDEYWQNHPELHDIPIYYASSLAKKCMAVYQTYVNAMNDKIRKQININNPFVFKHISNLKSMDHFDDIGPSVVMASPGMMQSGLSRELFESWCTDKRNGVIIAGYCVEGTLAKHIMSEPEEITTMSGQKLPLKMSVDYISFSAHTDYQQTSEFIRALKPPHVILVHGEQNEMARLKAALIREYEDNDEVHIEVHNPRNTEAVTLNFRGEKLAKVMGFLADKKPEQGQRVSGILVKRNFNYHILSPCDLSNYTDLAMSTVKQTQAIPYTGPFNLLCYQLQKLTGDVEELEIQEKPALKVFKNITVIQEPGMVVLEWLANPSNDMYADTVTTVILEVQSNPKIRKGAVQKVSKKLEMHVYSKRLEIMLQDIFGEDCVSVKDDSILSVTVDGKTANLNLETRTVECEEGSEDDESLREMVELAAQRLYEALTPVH
Sequence of UniProt P61024 (P61024 whole entry, looked up): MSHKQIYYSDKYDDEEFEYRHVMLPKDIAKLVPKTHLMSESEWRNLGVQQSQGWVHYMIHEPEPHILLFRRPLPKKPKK

| Target | log2 fold change [1] | log2 fold change (filanesib) | log2 fold change (zotarolimus) | log2 fold change (idasanutlin) | log2 fold change (alisertib) | log2 fold change [2] | log2 fold change (gefitinib) | log2 fold change [3] | log2 fold change (lapatinib) | log2 fold change (pictilisib) |
| --- | --- | --- | --- | --- | --- | --- | --- | --- | --- | --- |
| COMT (UniProt P21964) | -0.097 | -0.054 | 0.034 | -0.093 | 0.009 | 0.15 | 0.043 | 0.004 | -0.042 | 0.136 |
| CHAMP1 (UniProt Q96JM3) | -0.001 | -0.008 | 0.07 | 0.005 | 0.006 | 0.025 | 0.029 | 0.022 | -0.065 | 0.107 |
| COASY isoform 2 (UniProt Q13057) | 0.034 | -0.061 | 0.024 | -0.071 | -0.038 | 0.01 | -0.038 | 0.045 | 0.043 | 0.028 |
| CBX5 (UniProt P45973) | 0.119 | -0.046 | 0.029 | -0.014 | -0.062 | 0.003 | 0.024 | 0.022 | 0.019 | 0.106 |
| CALB1 (UniProt P05937) | 0.029 | -0.192 | 0.006 | -0.024 | -0.022 | -0.071 | -0.024 | 0.015 | 0.013 | 0.027 |
| CNOT4 isoform 6 (UniProt O95628) | -0.057 | 0.017 | -0.023 | -0.001 | -0.036 | 0.037 | -0.007 | -0.012 | -0.008 | 0.036 |
| CA8 (UniProt P35219) | 0.046 | -0.055 | 0.09 | -0.073 | -0.112 | -0.086 | 0.023 | 0.032 | 0.008 | 0.173 |
| COX5B (UniProt P10606) | 0.012 | 0.212 | 0.094 | 0.019 | -0.103 | 0.004 | 0.011 | 0.015 | -0.038 | -0.04 |
| CCZ1 (UniProt P86791) | 0.052 | -0.062 | 0.044 | -0.015 | -0.072 | -0.036 | 0.013 | 0.018 | -0.005 | -0.047 |
| CCNK isoform 4 (UniProt O75909) | -0.067 | 0.177 | 0.163 | 0.061 | -0.013 | -0.021 | -0.014 | 0.024 | 0.066 | -0.033 |
| C9orf64 (UniProt Q5T6V5) | 0.07 | -0.091 | 0.038 | -0.062 | 0.078 | -0.079 | -0.062 | -0.022 | 0.043 | -0.055 |
| CETN2 (UniProt P41208) | -0.114 | 0.225 | -0.067 | 0.042 | -0.112 | 0.141 | 0.019 | 0.028 | -0.207 | 0.028 |
| CRKL (UniProt P46109) | 0.006 | 0.002 | 0.007 | 0.022 | -0.036 | 0.021 | 0 | 0.102 | -0.012 | 0.057 |
| CPD (UniProt O75976) | 0.022 | 0.082 | -0.045 | -0.005 | -0.038 | 0.046 | 0.007 | 0.015 | -0.01 | 0.034 |
| CPT2 (UniProt P23786) | 0.114 | -0.207 | 0.798 (active) | 0.806 (active) | -0.067 | -0.199 | 0.343 | -0.005 | 0.058 | 0.57 |
| CPSF3 (UniProt Q9UKF6) | -0.063 | 0.033 | 0.011 | -0.007 | -0.067 | -0.021 | 0 | -0.012 | 0.009 | -0.025 |
| CDAN1 (UniProt Q8IWY9) | -0.032 | -0.017 | 0.008 | -0.088 | -0.041 | -0.044 | -0.034 | 0.185 | 0.005 | 0.011 |
| CSE1L (UniProt P55060) | 0.024 | -0.1 | 0.027 | -0.135 | -0.059 | 0.005 | -0.018 | -0.019 | -0.036 | -0.015 |
| CDK13 (UniProt Q14004) | -0.323 | 0.169 | 0.029 | 0.215 | -0.141 | -0.197 | 0.001 | 0.037 | 0.054 | -0.048 |
| CPT1A (UniProt P50416) | 0.073 | 0.204 | 0.118 | 0.086 | 0.235 | 0.308 | 0.028 | -0.151 | 0.1 | 0.257 |
| CCDC9 (UniProt Q9Y3X0) | 0.057 | 0.021 | -0.11 | 0.018 | -0.035 | 0.02 | -0.078 | -0.021 | 0.003 | -0.015 |
| CHCHD4 isoform 2 (UniProt Q8N4Q1) | 0 | -0.059 | 0.032 | -0.043 | -0.099 | -0.285 | 0.011 | 0.102 | 0.341 | -0.016 |
| CBR1 (UniProt P16152) | 0 | -0.024 | 0.071 | -0.074 | -0.036 | 0.001 | -0.004 | 0.028 | 0.037 | -0.035 |
| COQ7 (UniProt Q99807) | 0.001 | -0.098 | -0.081 | 0.026 | 0.115 | 0.011 | 0.055 | 0.031 | 0.042 | 0.074 |
| CKS1B (UniProt P61024) | -0.045 | 0.047 | 0.013 | -0.011 | -0.012 | -0.048 | -0.008 | 0.031 | 0.004 | -0.007 |
| CNTN4 (UniProt Q8IWV2) | 0.1 | 0 | 0.017 | -0.148 | -0.399 | 0.341 | -0.039 | -0.169 | -0.047 | 0.222 |
| CSK (UniProt P41240) | 0.034 | -0.049 | 0.007 | -0.056 | -0.018 | 0.024 | 0.024 | -0.049 | 0.008 | 0.02 |
| C4A (UniProt P0C0L4) | 0.042 | 0.014 | -0.615 (active) | 0.068 | -0.005 | 0.001 | -0.198 | 0.175 | -0.078 | -0.291 |
| CKB (UniProt P12277) | -0.031 | -0.097 | 0.061 | -0.047 | -0.093 | -0.007 | 0.002 | 0.01 | 0.016 | 0.022 |
